Data taken from PubChem BioAssay.
Calls of active or inactive are those of the source. The rule behind the calls is not given here.

These compounds were tested against Pantothenate synthetase (Mycobacterium tuberculosis (strain ATCC 25618 / H37Rv)) (UniProt P9WIL5) (assay: Recombinant Mtb pantothenate synthetase (PanC) inhibitors, coupled enzyme, confirmatory (AID 375;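 note: 0% = full reaction with vehicle and 100% = no enzyme background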)). Conditions: coupled enzyme assay; at 10 µM, hits give high values.
Sequence of Pantothenate synthetase (Mycobacterium tuberculosis (strain ATCC 25618 / H37Rv)) (P9WIL5 whole entry, looked up): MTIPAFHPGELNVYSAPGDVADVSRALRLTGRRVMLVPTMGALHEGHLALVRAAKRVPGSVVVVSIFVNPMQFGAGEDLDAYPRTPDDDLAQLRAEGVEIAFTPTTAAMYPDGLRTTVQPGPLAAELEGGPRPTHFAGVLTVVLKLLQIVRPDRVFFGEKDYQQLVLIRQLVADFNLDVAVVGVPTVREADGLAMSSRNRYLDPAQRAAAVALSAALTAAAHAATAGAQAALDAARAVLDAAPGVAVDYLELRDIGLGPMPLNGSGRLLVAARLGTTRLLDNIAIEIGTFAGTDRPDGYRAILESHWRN
For `CCOC(=O)C1CCN(C(=O)COc2ccc(Cl)cc2Cl)CC1`, the inhibition was 0% (inactive).
With `CCCN1Cc2cccc(C(=O)NC3CCCC3)c2C1=O` the inhibition was 0% (inactive).
`CCOc1ccc2nc(SCC#N)c(C#N)cc2c1` was tested, and the inhibition was 0% (inactive).
With `CCOC(=O)N1CCN(c2c(NCCCOC(C)C)c(=O)c2=O)CC1` the inhibition was 4% (inactive).
`CCc1ccccc1N1C(=O)C2CC(C)=C(C)CC2C1=O` (stereo not given) was tested, and the inhibition was 0% (inactive).
In the case of `Cc1nnc(SCCn2c(N3CCC(Cc4ccccc4)CC3)nc3c2c(=O)[nH]c(=O)n3C)s1`, the inhibition is reported as 2% (inactive).
For `Cn1c(=O)c2c(nc(N3CCCCC3)n2CCSc2nc3ccccc3o2)n(C)c1=O`, the inhibition was 8% (inactive).
With `O=C(c1ccccc1)N1CCN(CC2CC=CCC2)CC1` (stereo not given) the inhibition was 0% (inactive).
In the case of `CC1CCN(C(=O)CSc2nnc(Cc3cc(=O)[nH]c(=O)[nH]3)n2-c2ccc(Cl)cc2)CC1`, the inhibition is reported as 4% (inactive).
With `CCN(Cc1nc2ccccc2c(=O)[nH]1)Cc1nc2cc(OC)c(OC)cc2c(=O)[nH]1` the inhibition was 0% (inactive).
`COc1ccc(N(CC(=O)NC2CCCC2)C(=O)Cn2nnc(-c3ccc(C)cc3)n2)cc1` was tested, and the inhibition was 0% (inactive).
`CCOC(=O)CSc1nc2cc(C(=O)N3CCC(C(N)=O)CC3)ccc2c(=O)n1-c1ccccc1` was tested, and the inhibition was 0% (inactive).
With `COC(=O)c1cc2ccsc2n1CC(=O)N(C)c1ccccc1` the inhibition was 10% (inactive).
With `Cc1ccc(SCc2[nH]nc3c2C(c2ccc(C)o2)C(C#N)=C(N)O3)cc1` (stereo not given) the inhibition was 3% (inactive).
In the case of `CCOc1ccc(N2C(N)=NC(N)=NC2(C)C)cc1`, the inhibition is reported as 0% (inactive).
In the case of `CC(=O)Nc1ccc(S(=O)(=O)NCc2csc(-c3cccnc3)n2)cc1`, the inhibition is reported as 0% (inactive).
In the case of `Cc1ccc(CCNC(=O)Cn2cccc2)cc1`, the inhibition is reported as 0% (inactive).
`CCN1CCCC1CNC(=O)c1cc2c(=O)n(C)c3ccccc3c2n1C` (stereo not given) was tested, and the inhibition was 0% (inactive).
With `COc1cc2c(cc1OC)C(c1cccnc1)CC(=O)N2` (stereo not given) the inhibition was 5% (inactive).
In the case of `CCN(CC)CCN1C(=O)C(O)=C(C(=O)c2cccs2)C1c1ccccn1` (stereo not given), the inhibition is reported as 0% (inactive).
For `CC(=O)Nc1ccc(-c2nn[nH]n2)cc1Cl`, the inhibition was 0% (inactive).
For `COCCNC(=O)CN(C)S(=O)(=O)c1ccc2c(c1)OCCO2`, the inhibition was 7% (inactive).
With `CN(C)S(=O)(=O)c1ccc(C(=O)N2CCCC2c2nc3ccccc3s2)cc1` (stereo not given) the inhibition was 0% (inactive).
With `CCN(CC)c1nc(N(CC)CC)[nH]c(=O)n1` the inhibition was 0% (inactive).
For `O=C1NC(=O)C(CC(=O)N(Cc2ccco2)C2(C(=O)NC3CCCC3)CCCCC2)N1` (stereo not given), the inhibition was 0% (inactive).
For `O=C(c1ccco1)N1CCN(c2ccc(Cl)cc2)CC1`, the inhibition was 5% (inactive).
In the case of `COc1ccc(N2CCN(C(=O)CCNS(=O)(=O)c3ccc(Br)s3)CC2)cc1`, the inhibition is reported as 3% (inactive).
For `COc1ccccc1NC(=O)N1CCCC1C(=O)NC1CCCCC1` (stereo not given), the inhibition was 0% (inactive).
In the case of `COc1ccc(S(=O)(=O)Nc2cc(C)on2)cc1OC`, the inhibition is reported as 0% (inactive).
`O=C(CN(c1ccc(F)cc1)S(=O)(=O)c1ccc2c(c1)OCCO2)Nc1ccc2c(c1)OCO2` was tested, and the inhibition was 3% (inactive).
`N/C(=N/O)c1nc(N2CCCCC2)nc(N2CCCCC2)n1` was tested, and the inhibition was 0% (inactive).
For `Cc1c(C(=O)NC2CC2)oc2ccc(S(=O)(=O)N3CCCCCC3)cc12`, the inhibition was 0% (inactive).
With `Cc1c2c(nc3nc4ccccc4n13)CC(C)(C)CC2=O` the inhibition was 8% (inactive).
In the case of `Cc1ccc(-c2noc(CN3C(C)CCCC3C)n2)cc1` (stereo not given), the inhibition is reported as 0% (inactive).
In the case of `COc1ccc(OCC(=O)Nc2cccc3ncccc23)cc1`, the inhibition is reported as 2% (inactive).
In the case of `CC(O)c1c(OCc2ccccc2)ncnc1OCc1ccccc1` (stereo not given), the inhibition is reported as 0% (inactive).
`c1ccc(Nc2ccccc2Nc2ccccn2)nc1` was tested, and the inhibition was 0% (inactive).
In the case of `Cc1c[nH]c2cccc(OCC(O)CNC(C)(C)C)c12` (stereo not given), the inhibition is reported as 0% (inactive).
For `O=C1c2ccccc2C(Nc2cccnc2)N1Cc1ccccc1Cl` (stereo not given), the inhibition was 0% (inactive).
In the case of `c1ccc2ncc(-n3cnnn3)cc2c1`, the inhibition is reported as 0% (inactive).
